Source: PubChem (several laboratories)
Hits are enriched below; roughly 8.9% of the tested compounds scored in any of these assays.
D1 allo mod – D1 dopamine receptor (human) allosteric modulation; P21728; HEK293 D1, CRE-luciferase, dopamine EC30 potentiation; actives deviate in either direction; B-score at 10 µM; hit rate 5.9% among 58,000; AID 641;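 active = luminescence count or its row- and column-corrected plate score outside the 99.7% band of the plate's sample wells, on either side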
M1 agonist – M1 muscarinic receptor agonism; CHO-M1 cells, Fluo-4 calcium fluorescence, agonist mode; hits give high values; hit rate 3% among 64,000; B-score at 10 µM; AID 626;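 active = fluorescence rise, raw or as B-score row- and column-corrected plate score, outside the 99.7% band of its plate's samples, either direction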
M1 antagonist – M1 muscarinic receptor (rat) antagonism; CHO-M1 cells, Fluo-4 calcium, ACh EC80 antagonist mode; hits give low values; B-score at 10 µM; hit rate 3.4% among 64,000; AID 628;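 active = calcium fluorescence response, raw or row-and-column corrected B-score, differing from the plate sample mean either way at a set confidence level, mostly lower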
Target sequence (P08482 whole entry, looked up): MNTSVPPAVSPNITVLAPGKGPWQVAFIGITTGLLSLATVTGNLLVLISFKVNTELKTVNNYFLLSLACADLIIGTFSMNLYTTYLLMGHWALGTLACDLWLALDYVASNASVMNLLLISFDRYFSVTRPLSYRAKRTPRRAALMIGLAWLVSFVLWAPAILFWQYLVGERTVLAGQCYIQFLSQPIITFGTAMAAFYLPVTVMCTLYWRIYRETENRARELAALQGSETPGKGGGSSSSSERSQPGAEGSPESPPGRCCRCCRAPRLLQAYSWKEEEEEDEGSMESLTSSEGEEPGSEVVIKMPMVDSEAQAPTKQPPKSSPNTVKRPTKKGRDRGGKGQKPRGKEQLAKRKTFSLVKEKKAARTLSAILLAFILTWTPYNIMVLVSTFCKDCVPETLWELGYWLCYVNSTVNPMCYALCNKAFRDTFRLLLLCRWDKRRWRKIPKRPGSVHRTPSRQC
WNV NS2B-NS3 inh – WNV NS2B-NS3 proteinase inhibition; P06935; z-score (test concentration not listed); hit rate 0.18% among 65,000; WNV NS2B-NS3 protease, fluorogenic substrate Ex360/Em465; hits give low values; in the data active = z-score below about -3
mHtt clearance – compounds clearing mutant huntingtin protein | hit rate 0.42% among 47,000 | HeLa Exon1htt(103Q)mCFP, aggregate imaging; zero = plate's median compound well | inhibition, % at 1.5 µM | AID 853;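 active = inhibition of aggregate fluorescence above about 70%, also judged a hit by eye on the cell image, limit read from the data, passing the limit was not always enough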;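 note: cells exposed to compound for three days before fixation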
The depositor's hits bear a star; . = no result given.

SMILES	D1 allo mod	M1 agonist	M1 antagonist	WNV NS2B-NS3 inh	mHtt clearance
O=C(O)c1ccc(COCC(F)(F)C(F)F)o1	.	-0.49	-0.19	-0.29	-20
COc1cccc(N2C(=O)C(CC(=O)Nc3ccccc3)N(C3CCCCC3)C2=O)c1 (stereo not given)	-7.4*	0.054	0.18	-0.07	.
O=C(C1CCN(S(=O)(=O)c2cccc3cccnc23)CC1)N1CC=C(c2ccccc2)CC1	-2.5	4.5*	-2	-0.83	.
CC(=O)Oc1cc2c(C(=O)NCc3ccncc3)c(C)oc2c2ccccc12	-0.94	6.1*	2*	0.18	.
CCOC(=O)CS(=O)(=O)c1nc(-c2ccc(F)cc2)cc(C(F)(F)F)n1	-0.11	4.4*	0.051	1.4	.
CCCOc1ccc(C(O)(CCC)CCN2CCCCC2)cc1 (stereo not given)	.	.	.	.	38
CN1CCN(C(=O)C23CCC(C)(c4nc5ccccc5nc42)C3(C)C)CC1 (stereo not given)	.	.	.	.	49
CCCn1c(NCc2ccc(N(C)C)cc2)nc2ccccc21	-3.1	0.37	-0.0055	0.81	-4
COc1cccc(N2C(=O)C(O)=C(C(C)=O)C2c2ccc(OC)c(OC)c2)c1 (stereo not given)	0.55	0.2	0.57*	0.37	.
CCn1c(SCC(=O)N2CCCc3ccccc32)nc2c(c1=O)SC(C)C2 (stereo not given)	.	0.44	3.3*	-0.31	.
CCCn1c(SCC(=O)N2CCCc3ccccc32)nc2c1c(=O)n(C)c(=O)n2C	4.2*	1.9	0.39	-0.46	.
O=C1C=C(c2ccccc2)OC(=O)C1C(=O)c1ccccc1 (stereo not given)	.	.	.	.	-45
O=C(NC1CCCCC1)N1CCN(c2ncccn2)CC1	.	.	.	.	37
COC(=O)C1=C(C)NC(=O)NC1c1ccccc1 (stereo not given)	.	-1.1	0.94	1.6	.
CCCCOc1ccc(-c2nnn(CC(=O)c3c[nH]c4ccccc34)n2)cc1	.	.	.	.	-14
COc1cc(OC)c(C2CC(=O)N3CN(C)CSC3=C2C#N)cc1OC (stereo not given)	-0.27	-0.56	0.66*	-1.1	.
Cc1cccc(NC(=S)NC2CC3CCCC(C2)N3CC(C)C)c1 (stereo not given)	.	.	.	.	-41
CC(C)OC(=O)c1c(N)sc2c1CCCC2	11*	0.54	1.7	-0.07	-16
COc1ccc(C(=O)Nc2cccc(C)c2)cc1	-3.5*	0.59	0.72	0.34	-30
CCn1c(SCC(=O)N2CCN(S(=O)(=O)c3ccccc3)CC2)nnc1-c1cccs1	-1.8	-1.4	-1.4	-0.68	21
Fc1ccccc1N1CCN(CCCNc2ccc3nncn3n2)CC1	-6.1*	-0.14	-1.6	-0.24	-15
COC(=O)CSC1=C(C#N)C(c2ccccc2F)CC(=O)N1 (stereo not given)	-0.41	0.77	-0.045	-1.2	.
CCOC(=O)c1c(NC(=O)c2csc(C)c2)sc(C(C)=O)c1C	0.26	-0.18	0.25	-0.57	78*
c1ccc(CN2CCN(CCCNc3ccc4nnc(-c5ccccc5)n4n3)CC2)cc1	-5.6*	-1.2	-1	-0.66	.
CCc1ccc(OCc2nc(-c3ccccn3)no2)c(Br)c1	-5*	0.6	0	-0.14	-14
SMILES	D1 allo mod	M1 agonist	M1 antagonist	WNV NS2B-NS3 inh	mHtt clearance
Cc1cc(C)c2c(=O)[nH]c(SCC(=O)Nc3ccccc3)nc2n1	1.3	-0.41	-0.062	1.2	.
Clc1ccc(Cn2ncc3c(N4CCCCC4)ncnc32)c(Cl)c1	-0.38	-0.58	-0.53	-0.61	-16
O=C(Nc1ccc2nc(-c3ccc(Br)o3)[nH]c2c1)c1cccs1	-1.7	1.2	-0.4	-2	6
CCCc1noc2c1/C(=N\O)CC(CC(C)SCC)C2 (stereo not given)	2	0.62	-0.28	-1.1	-7
COc1cc(OC)c(-c2nn3c(-c4ccco4)nnc3s2)cc1OC	-1.3	4.4*	-1.8	-1	.
CCCCN1C2=NCCCN2c2cc(C)c(C)cc21	-3.4*	-0.0058	1.2	1.5	.
CCN(CC)CCn1c(NCc2ccc(OC)cc2)nc2ccccc21	-1	-0.9	-0.74	1.3	86*
COc1ccc(C(=O)C2CN(c3ccccc3)CC2c2ccc(Cl)cc2)cc1 (stereo not given)	.	.	.	.	31
CC(=O)Oc1c(S(=O)(=O)c2ccc(C)cc2)c(C)nn1C(C)(C)C	-0.038	3.5	2.3*	0.47	.
O=C(O)CCCNc1cc(N2CCC3(CC2)OCCO3)c2noc3c2c1C(=O)c1ccccc1-3	2.5	6.2*	0.42	-1.2	23
